CRE Fsk mod = alters forskolin-stimulated CRE reporter signaling in CHO cells; CHO CRE-bla reporter (cAMP response element driving beta-lactamase), forskolin EC10, beta-lactamase ratio; Potency, µM (series often up to 38.2 µM), most hits filed as activators; 71,000 compounds, 2.5% hits; active = well fitted activation curve with a large enough effect in the signal ratio, with a control signal flat, not every such curve was filed as active; inconclusive = small, poorly fitted or top-dose-only effect, or effect the other way, or a change in a side signal; the % refers to the signal ratio
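Modulation of forskolin signalling: compounds in titration series added with EC10 NKH 477 to CHO cells carrying a CRE-driven beta-lactamase reporter, 3 h, 37C. CCF4 FRET ratio (460/530 nm, ex 405 nm) gives %activity and AC50.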
A350 fluor = compounds fluorescent in Alexa 350 spectral region. Compound autofluorescence, 340/450 nm, Alexa 350 dye-equivalents; hits give high values. max dye-equivalent concentration, M. 59,000 compounds, 11% hits; in the data active = max dye-equivalent concentration above about 10 nM; inconclusive = mostly about 1.1 nM to 9.6 nM
HSD17B inhib = inhibitors of human HSD17B10 dehydrogenase; recombinant HSD17B10, NADH fluorescence kinetic; Potency, µM (highest dose often 57.1 µM), actives largely listed as inhibitors; 75,000 compounds, 7.6% hits; AID 893;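 note: the protocol describes HADH2 (HSD17B10) and not the HSD17B4 of the title; nearly all actives have a fitted effect of over 70% in size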
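His-tagged E. coli-expressed HADH2 at 20 nM in 100 mM Tris-HCl pH 9.0 with 0.01 % Tween-20, preincubated 15 min with compound at room temperature. Reaction with 1 mM NAD+ and 90 uM beta-hydroxybutyryl coenzyme A; NADH fluorescence (360/450 nm) read kinetically over 4 min, last minus first point.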
HADH2 inh = HADH2 (human) dehydrogenase inhibition | recombinant HADH2, NADH fluorescence, beta-hydroxybutyryl-CoA | Potency, µM (titrated, usually from 57.1 µM), most hits filed as inhibitors | 73,000 compounds, 3.4% hits | AID 886; note: nearly all actives have a fitted effect of over 60% in size
Target sequence (Q99714 whole entry, looked up, one chain of several): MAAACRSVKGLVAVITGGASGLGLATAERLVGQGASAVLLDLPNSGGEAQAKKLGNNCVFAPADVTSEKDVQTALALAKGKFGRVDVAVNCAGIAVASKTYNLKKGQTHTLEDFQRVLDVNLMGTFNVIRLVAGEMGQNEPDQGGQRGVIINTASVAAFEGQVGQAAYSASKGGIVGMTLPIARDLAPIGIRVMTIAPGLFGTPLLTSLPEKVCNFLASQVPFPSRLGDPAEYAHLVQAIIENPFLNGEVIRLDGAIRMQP
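Read-out: 360 nm excitation, 450 nm emission, kinetic over 4 min. Conditions: His-tagged human HADH2 20 nM, pH 9.0 Tris with Tween-20, 1 mM NAD+, 90 uM beta-hydroxybutyryl-CoA.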
AID923 = qHTS Assay for Allosteric/Competitive Inhibitors of Caspase-1: Spectroscopic Profiling in AFC Spectral Region; compound fluorescence, AFC spectral region (405/520 nm); Potency, µM (highest dose often 57.5 µM), hits mostly activators; 75,000 compounds, 1.1% hits
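Compound autofluorescence profiled at 405 nm ex/520 nm em during kinetic caspase 1 run (50 nM enzyme, 5 uM Ac-WEHD-AFC, HEPES pH 7.5, 10 mM DTT). Titration up to 57 uM; baseline from regression intercept, normalized to AFC standard curve.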
4-MU autofl = compound fluoresces in the 4-MU spectral region; compound autofluorescence, 340/450 nm, 4-MU equivalents; hits give high values; AID 589; 59,000 compounds, 11% hits; max dye-equivalent concentration, M; in the data active = max dye-equivalent concentration above about 10 nM; inconclusive = mostly about 1.1 nM to 9.6 nM
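Compounds in 100 mM Tris, pH 8.0, sat 15 min at room temperature before fluorescence was read at 340 nm excitation/450 nm emission; a per-plate six-point 4-MU standard curve converted signals to dye-equivalent concentration at each compound concentration.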
A number is an active result; – = inactive; ? = inconclusive; · = no result given; [ ] = dose if it differs, or a comment. An excerpt weighted towards active compounds, which were near 14% of everything screened. Unless noted, calls come from the whole dose curve; as a rule, active = well fitted curve in the direction sought with a large enough effect; inconclusive = small, poorly fitted or top-dose-only effect, or another doubt; inactive = no such curve, though single readings can be large; an effect the other way counts as inactive or inconclusive.

SMILES	CRE Fsk mod	A350 fluor	HSD17B inhib	HADH2 inh	AID923	4-MU autofl
CCOc1cc(S(=O)(=O)N2CCC(Cc3ccccc3)CC2)c(OCC)cc1-n1cnnn1	–	–	25µM	?	–	–
COc1cccc(-c2cc(=O)c3ccc(OC)cc3o2)c1	·	·	7.9µM	·	–	·
COc1ccc(CCNC(=O)CSC2=Nc3ccccc3C3=NC(C(C)C)C(=O)N23)cc1OC (stereo not given)	–	1.3e-08M	?	–	–	1.4e-08M
COc1cccc(-c2nc(N(C)Cc3ccco3)c3ccccc3n2)c1	?	–	?	?	–	–
CCN1C(=O)/C(=C\N2CCCc3ccccc32)SC1=S	–	1.5e-08M	–	–	–	1.4e-08M
CC[C@H]1OC(=O)[C@H](C)[C@@H](O[C@H]2C[C@@](C)(OC)[C@@H](O)[C@H](C)O2)[C@H](C)[C@@H](O[C@@H]2O[C@H](C)C[C@H](N(C)C)[C@H]2O)[C@](C)(O)C[C@@H](C)CN(C)[C@H](C)[C@@H](O)[C@]1(C)O	?	·	–	–	–	·
COc1ccc(NC(=O)N2CC3(CCN(C(=O)c4ccco4)CC3)C2)cc1	–	–	–	–	–	–
CC(=O)Nc1nonc1NC(C)=O	–	–	–	–	–	–
Oc1cc(O)c2c(c1)O[C@H](c1ccc(O)c(O)c1)[C@@H](O)C2	?	–	–	?	–	–
CN1C[C@H](c2ccccc2)C(O)([C@]2(c3ccccc3)CN(C)C[C@@H](c3ccccc3)C2=O)[C@H](c2ccccc2)C1 (stereo not given in full)	–[7.6 µM]	?	–[11.4 µM]	–[11.4 µM]	–[11.5 µM]	–
CC12CCC3c4ccc(OCc5ccccc5)cc4CCC3C1CC(O)C2O (stereo not given)	·	·	–	·	–	·
COc1ccc(-c2cc(=O)c3ccc(O)cc3o2)cc1	–	?	–	–	–	?
COCCn1c(=O)c(C)nc2cncnc21	–	?	?	–	–	–
CC(C)NC[C@@H](O)COc1ccccc1-n1cccc1	–	·	–	–	–	·
CCOc1cc(S(=O)(=O)NCCc2cccc(C)c2)c(OCC)cc1-n1cnnn1	–	–	32µM	–	–	–
CCc1cc2c(nc1CC)CCN(CC/C(C)=N/OC[C@@H](O)COCc1ccco1)C2	·	·	–[11.4 µM]	–[11.4 µM]	–[11.5 µM]	·
COc1cc2oc(-c3ccccc3)cc(=O)c2cc1OC	6.3µM	1.2e-08M	25µM	–	–	1.2e-08M
COCC(=O)N1CCC2(CC1)CN(C(=O)Nc1cccc(C#N)c1)C2	–	–	–	–	–	?
CCC(=O)N1CCN(c2ccccc2NC(=O)COc2cccc(C)c2)CC1	–	–	–	–	–	–
C=CCn1c(N)c(C(=O)NCCC2=CCCCC2)sc1=S	?	–	?	3.2µM	–	–
CCOC(=O)Cc1csc(NC(=O)CCS(=O)(=O)Cc2ccccc2)n1	?	?	–	–	–	–
CCOC(=O)c1c(NC(=O)CSc2nc(C)cc(C)c2C#N)sc(C(C)=O)c1C	–	1.2e-08M	–	?	–	1.1e-08M
CO[C@@H]1COC(=O)CCC[C@@H](C)[C@H](OC)COC(=O)[C@H](Cc2ccccc2)NC(=O)C/C=C\[C@H]1C	·	·	–[11.4 µM]	–[11.4 µM]	–[11.5 µM]	·
CN(C)c1ccc(-c2nn3c(-c4cccnc4)nnc3s2)cc1	?	1.2e-07M	–	–	–	1.2e-07M
Nc1ccc(S(=O)(=O)NCc2nccs2)cc1	–[7.6 µM]	–	–[11.4 µM]	–[11.4 µM]	–[11.5 µM]	–
SMILES	CRE Fsk mod	A350 fluor	HSD17B inhib	HADH2 inh	AID923	4-MU autofl
COc1cc(CN2CCCCC2)cc2cc(C(=O)O)c(=O)oc12	–[7.6 µM]	–	–[11.4 µM]	–[11.4 µM]	–[11.5 µM]	–
NCCC[C@@H](CC(=O)N[C@@H]1CCCC[C@H]1C(=O)N[C@H](CC(=O)N[C@@H](CCC(=O)O)CC(=O)O)Cc1ccccc1)NC(=O)C[C@H](CO)NC(=O)[C@@H]1CNCC[C@H]1N	?	·	·	–	·	·
CCOc1cc(S(=O)(=O)NCCc2ccccc2C)c(OCC)cc1-n1cnnn1	–	–	16µM	–	–	–
CSc1nc(N2CCOCC2)c2ccccc2n1	10µM	2.7e-08M	–	–	–	2.3e-08M
NCCC[C@@H](CC(=O)N[C@@H]1CCCC[C@H]1C(=O)N[C@H](CC(=O)N[C@@H](CCC(=O)O)CC(=O)O)Cc1c[nH]c2ccccc12)NC(=O)C[C@H](CO)NC(=O)[C@@H]1CCCC[C@H]1N	?	·	·	–	·	·
O=C(c1ccc(Cl)s1)N1CCN(c2ccccc2)CC1	13µM	·	–	–	–	·
COc1ccc(OC)c(C2CC(=O)c3c([nH]c(C(=O)OCC4CCCO4)c3C)C2)c1 (stereo not given)	–	·	–	–	–	·
COC(=O)c1c(N)c(C#N)c2n1CCCCC2	–	2.6e-08M	–	–	–	2.2e-08M
O=C(NCc1ccccc1Cl)c1cnn2cccnc12	–	1.88e-08M	?	–	–	1.97e-08M
CC(C)C1N=C2c3ccccc3N=C(SCc3cc(=O)n4ccccc4n3)N2C1=O (stereo not given)	?	2.7e-08M	–	–	–	2.9e-08M
Cc1cc(=O)oc(C)c1C(=O)N1CCc2c([nH]c3ccccc23)C1C(C)C (stereo not given)	–	·	–	–	–	·
Cc1cc(C(=O)CSc2nnc(N)s2)c(C)n1CCc1ccc(F)cc1	–	1.68e-08M	–	–	–	1.41e-08M
C=CCN(CC=C)c1nc2ccccc2nc1C(C#N)C(=O)OC(C)C (stereo not given)	·	3.6e-07M	·	·	·	3.1e-07M
IC(I)I	–	·	?	?	–	·
Cc1ccc(-n2c(N)c(C(=O)N3CCN(C)CC3)sc2=S)cc1	?	–	–	0.63µM	–	–
COc1nc(-c2ccc(Cl)cc2)ccc1-c1noc(-c2ccco2)n1	–	?	–	?	–	?
COc1cc(=O)n(C)c2cc(N(C)C)ccc12	?	2.4e-06M	32µM	25µM	–	1.6e-06M
CCOC(=O)C1CCN(c2nc(-c3ccccc3)nc3c2oc2ccccc23)CC1	?	?	32µM	?	–	?
COCCNC(=O)c1cnn2c(C(F)(F)F)cc(-c3ccc4c(c3)OCO4)nc12	–	6.7e-08M	–	–	–	6.6e-08M
c1ccc2c(-n3ccnc3)nc(-c3ccoc3)nc2c1	3.2µM	–	?	?	–	–
COCc1nc(-c2ccc(-c3ccccc3)nc2OC)no1	–	–	–	–	–	–
Cc1ccc(NS(=O)(=O)c2ccc(C(=O)N3CCCN(C)CC3)cc2)cc1	–	–	–	–	–	–
CCN[C@@H]1C[C@H](C)S(=O)(=O)c2sc(S(N)(=O)=O)cc21	–	–	–	–	–	–
CCOc1nc(-c2ccccc2)ccc1-c1noc(COC)n1	–	–	31.6µM	–	–	–
COC(=O)c1ccc(COc2nc(C)cc(C)c2C#N)o1	?	–	–	–	–	–
O=C(NCc1cccs1)c1cnn2cccnc12	–	3.82e-08M	31.6µM	–	–	3.31e-08M
CN(C)c1ccc(-c2nn3c(-c4ccncc4)nnc3s2)cc1	–	1.2e-08M	–	–	–	1.1e-08M
COC(=O)c1ccc(CSc2ncnc3ccccc23)o1	–	·	–	–	–	·

Bioassay records: PubChem, National Center for Advancing Translational Sciences (NCATS)
